This is an account of results in PubChem BioAssay (NCATS).

Results filed as inconclusive are left out. Active and inactive are the calls of the source. Calls follow the shape of the dose curve; as a rule, active = well fitted inhibition curve with a large enough effect; inconclusive = small, poorly fitted or top-dose-only effect; inactive = no such curve, though single readings can be large or run the other way.
% is scaled to controls: 0 for no effect and ±100 for the full control effect.

A short description of the assay: HTS Assay for Allosteric Antagonists of the Human D2 Dopamine Receptor: Hit Validation in HTRF (AID 624455).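 Also: stable D1 dopamine receptor cell line scored for blocking the D1 response.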 Conditions: Cells stably expressing D1 dopamine receptor, inhibition mode; series mostly up to 46.1 µM; activity, negative = inhibition: at the top concentration. The text has this: Dopamine receptors (DARs) are involved in the etiology and/or therapy of a number of neuropsychiatric and endocrine disorders. For instance, all receptor-based antiparkinsonian drugs work via stimulating the D2 DAR subtype whereas all FDA-approved antipsychotic agents are antagonists of this receptor. […] There are three different types of allosteric modulators that we are seeking, two of which will stimulate or augment receptor signaling, allosteric agonists and potentiators, while the third, allosteric antagonists, will attenuate receptor signaling. The present primary screening assay measures compound antagonism after an EC80 addition of dopamine by tracking calcium flux in a […], inducible Hek293 Trex D2 cell line. This assay measures activity of the hits in the D1 HTRF assay.
NIH Chemical Genomics Center [NCGC]
NIH Molecular Libraries Probe Centers Network [MLPCN]
Assay Submitter (PI): David Sibley
Cells stably expressing the D1 dopamine receptor will be run in an HTRF assay and compounds will be examined for the ability to inhibit the D1 mediated response.
On the technique in general: Time-resolved FRET reads energy transfer from a long-lived donor to a nearby acceptor.
For `COc1ccc(CCN(C)CCCC(C#N)(c2cc(OC)c(OC)c(OC)c2)C(C)C)cc1OC` (stereo not given), the “activity, negative = inhibition” value is 7.57% (inactive).
On to `O=C1CC2(CCCC2)CC(=O)N1CCCCN1CCN(c2ncccn2)CC1`, for which the “activity, negative = inhibition” value is -0.0944% (inactive).
For `COc1cc(C(=O)OCCCN2CCCN(CCCOC(=O)c3cc(OC)c(OC)c(OC)c3)CC2)cc(OC)c1OC`, the “activity, negative = inhibition” value was -6.35% (inactive).
As for `C=CCc1ccccc1OCC(O)CNC(C)C` (stereo not given), the figure is -2.18% (inactive); as for `NC1=NCC2c3ccccc3Cc3ccccc3N12` (stereo not given), 32.9% (inactive).
Regarding `COc1ccc(CN(CCN(C)C)c2ccccn2)cc1`, the “activity, negative = inhibition” value is 9.05% (inactive).
The same measure for `COc1ccc2c(c1OC)C(=O)O[C@@H]2[C@H]1c2c(cc3c(c2OC)OCO3)CCN1C`: 10.6% (inactive); for `CN(C)CC[C@@H](c1ccc(Br)cc1)c1ccccn1`: 3.41% (inactive); for `CC(C(=O)O)c1ccc(CC2CCCC2=O)cc1` (stereo not given): 6.17% (inactive).
`NC(=O)c1cn(Cc2c(F)cccc2F)nn1`: the “activity, negative = inhibition” value is -1.78% (inactive).
The same measure for `CN/C(=C\[N+](=O)[O-])NCCSCc1ccc(CN(C)C)o1`: -2.21% (inactive).
As for `C[C@H](CS)C(=O)N1CCC[C@H]1C(=O)O`, the figure is 2.22% (inactive); as for `CCn1cc(C(=O)O)c(=O)c2cc3c(cc21)OCO3`, 4.12% (inactive).
Take `Cc1cc(C)c(/C=C2\C(=O)Nc3ccccc32)[nH]1`: the “activity, negative = inhibition” value was 2.28% (inactive).
Regarding `CCCCNc1ccc(C(=O)OCCN(C)C)cc1`, the “activity, negative = inhibition” value was 1.26% (inactive).
As for `CCc1cccc(N(C)C(N)=Nc2cccc3ccccc23)c1`, the “activity, negative = inhibition” value is 1.17% (inactive).
Take `NS(=O)(=O)c1cc2c(cc1Cl)NC(C1CC3C=CC1C3)NS2(=O)=O` (stereo not given): the “activity, negative = inhibition” value was 15% (inactive).
As to `CCCOc1ccccc1-c1nc2n[nH]nc2c(=O)[nH]1`, the “activity, negative = inhibition” value is 8.59% (inactive).
As for `CN(C)CCCN1c2ccccc2Sc2ccccc21`, the figure is 34.7% (inactive); as for `COCCOC(=O)C1=C(C)NC(C)=C(C(=O)OC(C)C)C1c1cccc([N+](=O)[O-])c1` (stereo not given), -2.96% (inactive); as for `CC1=C(C)C(=O)C(CCCCC#CCCCC#CCO)=C(C)C1=O`, -1.46% (inactive).
As to `C[C@@H](O)[C@H]1C(=O)N2C(C(=O)O)=C(SCCN=CN)C[C@H]12`, the “activity, negative = inhibition” value is 6.04% (inactive).
As for `O=C(O)CP(=O)(O)O`, the “activity, negative = inhibition” value is 16.9% (inactive).
The same measure for `C#CCN(C)CCCOc1ccc(Cl)cc1Cl`: 4.72% (inactive); for `Cc1ccc(S(=O)(=O)NC(=O)NN2CCCCCC2)cc1`: 1.34% (inactive); for `CCCCNC(=O)NS(=O)(=O)c1ccc(C)cc1`: -1.78% (inactive).
On to `c1ccc2c(c1)CCCC2C1=NCCN1` (stereo not given), for which the “activity, negative = inhibition” value was -3.77% (inactive).
For `O=C1NCN(c2ccccc2)C12CCN(CCCC(c1ccc(F)cc1)c1ccc(F)cc1)CC2`, the “activity, negative = inhibition” value was 9.49% (inactive).
Consider `CCCC(C(=O)OCCN(CC)CC)(c1ccccc1)c1ccccc1`, for which the “activity, negative = inhibition” value was 6.07% (inactive).
With `Cc1nc2c([nH]1)c(=O)n(C)c(=O)n2Cc1ccco1`, the “activity, negative = inhibition” value is 2.03% (inactive).
On to `O=C(O)CCCCCCCC(=O)O`, for which the “activity, negative = inhibition” value was -2.84% (inactive).
The same measure for `CCOC(=O)C1=C(C)NC(C)=C(C(=O)OC)C1c1cccc(Cl)c1Cl` (stereo not given): 2.91% (inactive).
For `CN(C)CCN(Cc1cccs1)c1ccccn1`, the “activity, negative = inhibition” value was 11.6% (inactive).
On to `Cc1scc2c1N(C(=O)CN1CCN(C)CC1)c1ccccc1NC2=O`, for which the “activity, negative = inhibition” value is -5.44% (inactive).
As to `COC(=O)C1=C(C)NC(C)=C(C(=O)OCCN(C)Cc2ccccc2)C1c1cccc([N+](=O)[O-])c1` (stereo not given), the “activity, negative = inhibition” value is 9.39% (inactive).
Regarding `CCC(=O)c1ccc2c(c1)N(CCCN(C)C)c1ccccc1S2`, the “activity, negative = inhibition” value was 8.53% (inactive).
As for `NC(N)=NC(=O)Cc1c(Cl)cccc1Cl`, the figure is -11.8% (inactive).
Take `CN=C(NC#N)NCCSCc1nc[nH]c1C`: the “activity, negative = inhibition” value is 4% (inactive).
On to `CCN(CC)CCOCCOC(=O)C1(c2ccccc2)CCCC1`, for which the “activity, negative = inhibition” value is 2.96% (inactive).
On to `Nc1nc(N)c2nc(-c3ccccc3)c(N)nc2n1`, for which the “activity, negative = inhibition” value is -7.69% (inactive).
